# Measurements taken from ChEMBL document CHEMBL3988442, “University of Dundee, Small-Polar-MMV Screening Library” (2021).
# “And” between values parts separate entries of the source, which are not always exact repeats. Equal entries are not always repeated. Hit rate of the full screen: of about 38,000 compounds, about 1,200 (3.2%) showed an effect of 50% or more. The median lay at about -58%. This is one part of a sample in which strong results are shown more often than they occur.
# Test system: Plasmodium falciparum
# Experiment: Calibr Malaria Delayed Death Assay SOP
# Assay type: functional, organism-based
# Design: scale not given: in the data most compounds retested in dose-response had high values
# Settings: concentration 4.99e-06 (unit not given; other assays of the set use mol/L)
SMILES,Percent Effect [%],Percent Effect (4.99 µM)
COCCNc1cc(C)nn2cnnc12,-138.9,
CC(C)N(C)C(=O)C1=NOC2(CCN(C(=O)c3ccnnc3)C2)C1 (stereo unspecified),-187.4,
CCCc1cncnc1N1CCC(NCc2ccncc2)CC1,65.25,
Cc1cc(NC(=O)N2CCCC2CN2CCOCC2)nn1C (stereo unspecified),-54.38,
COc1ccc(C(=O)CCC(=O)NCc2ncc(C)s2)cc1F,-71.69,
CN(C(=O)Cn1nc(-c2cccs2)ccc1=O)C1CCS(=O)(=O)C1 (stereo unspecified),-97.97,
CN(CC1Cc2ccccc2CN1C)c1nc(N)nc2c1CCNCC2 (stereo unspecified),-16.74,
Cn1cc(-c2cnc(N3CCOCC3)nc2)cc1C(=O)NCCC#N.O=C(O)C(F)(F)F,-137.7,
FC1(F)CCN(Cc2ccncc2)CC12CCN(c1cccnc1)C2.O=C(O)C(F)(F)F.O=C(O)C(F)(F)F.O=C(O)C(F)(F)F (stereo unspecified),15.13,
COCCN1C[C@@H]2[C@@H](OC)CCN(Cc3cccs3)[C@@H]2C1.O=C(O)C(F)(F)F.O=C(O)C(F)(F)F,66.16,
Cn1cccc1C(=O)N1Cc2c(CN3CCCCC3)nn(C)c2C1,-1.788,
O=C(NCC(=O)N1CCCC1Cc1cccc(F)c1)C1CCCC1 (stereo unspecified),-29.53,
O=C(c1cc2c(s1)CCCCC2)N1CCC(c2ncc[nH]2)CC1,-34.19,
Clc1cccc(N2CCC(NCc3cc[nH]n3)C2)c1 (stereo unspecified),-43.41,
Cc1cnc(CN2CCN(c3ccnc(-c4ccccc4)n3)CC2)cn1,-117.9,
O=C(CCO)N1CCC2(CCc3ccc(-c4ccoc4)cc32)CC1,-85.78,
CN1CCCN(c2nc(C3CCCC3)nc3c2cnn3C)CC1,-58.12,
Cc1cc(C(=O)N2CCNC(=O)C2)c(C)n1Cc1ccccn1,-70.27,
CCOc1cc(C(=O)N2CCCC(c3noc(C(C)C)n3)C2)ccn1 (stereo unspecified),-128.3,
CCc1cnc(C)nc1NCCN1CCOCC1,-14.69,
COc1cccc(-c2n[nH]cc2CNC2CCN(C3CC3)CC2)c1.Cl,18.36,
Cc1ncsc1CN1C[C@@H]2CCCO[C@@H]2[C@H](Nc2ccccn2)C1.O=C(O)C(F)(F)F.O=C(O)C(F)(F)F,-27.39,

SMILES,Percent Effect [%],Percent Effect (4.99 µM)
Cc1ccc(C(=O)N2CCc3nc4c(C)csc4c(=O)n3CC2)cn1,-115,
FC1(F)CCN(Cc2cccnc2)CC12CCN(c1ccccc1)C2.O=C(O)C(F)(F)F.O=C(O)C(F)(F)F.O=C(O)C(F)(F)F (stereo unspecified),84.58,
O=C(NCCc1cccs1)NC1CCN(c2ncccn2)CC1,-296.1,
CC(C)(C)NC(=O)C1CCCCN1Cc1nccn1CC(F)(F)F (stereo unspecified),-48.44,
O=C(O)C(F)(F)F.O=C(O)C(F)(F)F.O=C1CO[C@@H]2CN(Cc3cccs3)C[C@H]2N1Cc1cccnc1,-34.75,
O=S(=O)(C1CC1)N1CC[C@H](OCC2CC2)[C@@H]1Cc1ccncc1,-74.15,
O=S(=O)(NCCN1CC=CC1)c1ccc(Cl)cc1,75.13,
CCc1c(C)sc2ncnc(N3CCN(C4CCOCC4)CC3)c12,31.3,
Cc1csc(CNC(=O)NCC(O)c2ccc(F)c(F)c2)n1 (stereo unspecified),2.8,
CC1CCN(C(=O)c2ccc(N(C)Cc3cnn(C)c3)nc2)CC1,-165.6,
c1csc(N2CCN(Cc3cc4n(n3)CCNC4)CC2)n1,-68.56,
CN(C)c1ncccc1CNCc1cccc(O)c1,-22.48,
NC1CCCN(Cc2cccc(C(F)(F)F)c2)C1=O (stereo unspecified),-34.65,
CC(C#N)CSc1ccccc1NCC(=O)NC(C1CC1)C1CC1 (stereo unspecified),54.59,
CCC(CNC1CCN(C(C)=O)CC1)Oc1cccc(C)c1 (stereo unspecified),51.47,
CSCc1cc(F)ccc1CNCc1ccncc1,-80.12,
CCc1oc(C(=O)N[C@@H]2c3ccccc3C[C@@H]2O)cc1CN1CCCC1,-27.56,
CC(C)N(C)[C@@H]1CCN(Cc2ccoc2)[C@H]1Cc1ccccc1,9.124,
COc1ccc(S(=O)(=O)NCC(c2cccn2C)N(C)C)c(C)c1 (stereo unspecified),47.32,
CCS(=O)(=O)CC(=O)NCC1(c2c(F)cccc2F)CCCC1,-98.46,
COc1cccc(C(=O)N2CCN(CC(O)c3ccccc3)CC2)c1 (stereo unspecified),-38.78,
CSc1ccc(C(=O)N2CC(=O)N(CC3CC3)CC(O)C2)cc1 (stereo unspecified),-80.98,

SMILES,Percent Effect [%],Percent Effect (4.99 µM)
CC(O)CN1CCC(CNCc2ccc(S(C)(=O)=O)cc2)CC1 (stereo unspecified),-36.2,
CCn1ncnc1CN1CCC(CNC(=O)c2ccccc2C#N)C1 (stereo unspecified),-133.7,
CC(C)(C)OC(=O)N1CCCN(c2nnc(Br)s2)CC1,-110,
Cc1csc([C@H]2C[C@H]3CN(Cc4cc(C)on4)CC[C@@H]3O2)n1.O=C(O)C(F)(F)F,-119,
Cc1ccc(CN2CCC3(CCN(S(=O)(=O)c4ccccc4)C3)C2)o1 (stereo unspecified),79.54,
COc1cccc(CNCc2ccc(F)c(Cl)c2)c1O,79.38,
COCCN1CCC(NCc2cccc(F)c2)C1 (stereo unspecified),-58.84,
Cc1nc(CN(C)C2CCN(CC3CCOCC3)C2)no1 (stereo unspecified),-100.7,
Cc1cccc(C)c1OC1CN(C(=O)C2CCN(C(=O)N(C)C)CC2)C1,-10.34,
N#Cc1cccc(CN2CCn3cc(Cn4cccn4)nc3C2)c1.O=C(O)C(F)(F)F.O=C(O)C(F)(F)F,78.59,
O=C(NCc1ccc2c(c1)OCO2)c1ccccc1C1CCNC1 (stereo unspecified),-7.767,
CN(C)CCCNC(=O)c1nc(Cc2c(Cl)cccc2Cl)no1,-74.09,
Cc1nc(CNC(=O)NC2CCCN(c3ncccn3)C2)cs1 (stereo unspecified),-24.32,
Fc1ccc(CN2C[C@@H]3OCCN(CCN4CCCC4)[C@@H]3C2)cc1.O=C(O)C(F)(F)F.O=C(O)C(F)(F)F.O=C(O)C(F)(F)F,-79.23,
Cc1c(-c2ccccc2)nc2c(c(C)c(C)n2CCN(C)C)c1N,79.27,
Fc1cnc(N2C[C@H]3CCC[C@@]3(COc3ccccn3)C2)nc1.O=C(O)C(F)(F)F.O=C(O)C(F)(F)F,3.485,
Cc1ncc(CNC(C)(C)CO)c2cc(C(=O)c3ccc(Br)cc3)oc12,36.54,
CC(=O)Nc1ccc2nc(-c3nccn3C[C@@H]3CCCO3)ccc2c1,-89.17,
COc1c(C)cnc(CNC(=O)c2cnc3onc(C)c3c2)c1C,-29.67,
Cn1ccc(C(=O)NCc2ccccc2CN2CCCCC2)cc1=O,-63.4,
CSCc1cc(F)ccc1CNCc1cccc(O)c1,72.86,
CCc1noc(C)c1C(=O)N1CCC2(CCCN(CC(C)(C)C)C2=O)C1 (stereo unspecified),,-34.55% and -37.04%
